PostGolgi yeast = growth inhibition of a yeast mutant, post-Golgi transport screen; inhibition, % at 10 µM; 98,000 tested, 0.9% active; post-Golgi transport phenotypic cell assay;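 also: yeast cells grown in 1536-well plates; yeast grown about 18 h at 30C before absorbance read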
CYP2C9 inhib = human CYP2C9 inhibition; inhibition, % at 5 µM; P11712; 96,000 tested, 20% active; CYP2C9 Supersomes, luciferin-H conversion, luminescence;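 active = blocking of liver enzyme CYP2C9 beyond about 50% at 5 µM, limit read from the data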
Target sequence (P11712 whole entry, looked up): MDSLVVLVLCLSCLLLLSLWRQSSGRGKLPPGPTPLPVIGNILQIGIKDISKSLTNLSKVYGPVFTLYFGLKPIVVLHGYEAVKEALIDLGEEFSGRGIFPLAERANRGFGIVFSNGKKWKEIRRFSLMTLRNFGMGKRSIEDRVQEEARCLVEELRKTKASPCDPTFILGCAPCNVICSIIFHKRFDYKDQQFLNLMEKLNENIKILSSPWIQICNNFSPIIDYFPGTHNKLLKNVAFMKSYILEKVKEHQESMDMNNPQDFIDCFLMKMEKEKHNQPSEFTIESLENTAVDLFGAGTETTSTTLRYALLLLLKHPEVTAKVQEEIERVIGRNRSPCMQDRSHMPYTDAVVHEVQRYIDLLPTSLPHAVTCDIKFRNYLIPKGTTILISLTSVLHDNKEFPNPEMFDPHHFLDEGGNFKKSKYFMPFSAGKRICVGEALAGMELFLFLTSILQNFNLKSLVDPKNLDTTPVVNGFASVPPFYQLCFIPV
CYP2C9 activ = activators of human CYP2C9; P11712; recombinant CYP2C9, luciferin-H conversion, luminescence; hits give high values; factor 1 = untreated enzyme, 0 = blocked; activation factor at 5 µM; 96,000 tested, 1.4% active;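 active = activation factor of 2 or more for CYP2C9 at a 5 µM dose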;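 also: 0 = sulfaphenazole-blocked wells and 1 = vehicle-only wells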
CYP2C19 inh = human CYP2C19 inhibition | AID 778 | inhibition, % at 5 µM | CYP2C19 Supersomes, luciferin-H EGE luminescence, 30 min | P33261 | 96,000 tested, 21% active;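 active = CYP2C19 inhibition above a set limit at 5 µM in the primary screen, cut at about 50% in these data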;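 also: plate controls were negative control wells for no effect and 2.5 mM tranylcypromine positive control for full effect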
PostGolgi ctrl = growth of the yeast control strain, post-Golgi counter-screen. efflux-deficient yeast background strain, growth absorbance A615, 16 h. inhibition, % at 10 µM. 98,000 tested, 5% active. AID 738
CYP2C19 act = activators of human cytochrome P450 2C19; P33261; recombinant CYP2C19, luciferin-H EGE luminescence; hits give high values; 0 = fully inhibited enzyme, 1 = untreated enzyme; activation factor at 5 µM; 96,000 tested, under 10 active;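 active = activation factor of at least 2 at 5 µM in the primary screen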;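 also: 0 = wells with 2.5 mM tranylcypromine and 1 = vehicle-only wells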
* marks the source's active call; other numbers are inactive results; . = not tested or not shown. The list is not random: actives were taken first. Their share in the collection is about 32%. Rule as the data show it, unless noted: active = inhibition above about 30%; inactive = the rest.

SMILES	PostGolgi yeast	CYP2C9 inhib	CYP2C9 activ	CYP2C19 inh	PostGolgi ctrl	CYP2C19 act
Cc1nn(C(C)C(=O)Nc2sc3c(c2C#N)CCCC3)c(C)c1[N+](=O)[O-] (stereo not given)	0	61*	0.4	21	12	0.8
CCOC(=O)COc1ccc(-c2nnc(-c3ccccc3)o2)cc1	-13	13	0.9	39	4	0.6
CCOC(=O)C(=O)Nc1ccc(S(=O)(=O)N2CCOCC2)cc1OC	23	-17	1.2	-11	19	1.1
C=CCn1c(SCc2c(C)noc2C)nc2sc3c(c2c1=O)CCCC3	-3	78*	0.2	22	15	0.8
O=C1c2ccccc2C(=O)N1CCCc1nc(-c2ccncc2)no1	1	43	0.6	41	36*	0.6
COc1ccc(-c2nnc(SCc3ncc(-c4ccccc4)o3)o2)cc1	-1	28	0.7	87*	16	0.1
O=C(c1ccco1)N1CCN(c2ccccc2F)CC1	-1	-16	1.2	14	-1	0.9
Cc1ccccc1NC(=S)NNC(=O)c1csc2c1CCC(C)C2 (stereo not given)	4	66*	0.3	98*	7	0
C1CSC2(N1)C1CC3CC2CC(C1)C31NCCS1 (stereo not given)	-3	5	0.9	16	2	0.8
C=CCn1c(=O)c2ccccc2n2c(SCC(=O)/C(C#N)=C(\C)N)nnc12	-14	15	0.8	-12	-1	1.1
Cc1nnc(SCC(=O)OC2CC(C)CCC2C(C)C)[nH]c1=O (stereo not given)	4	88*	0.1	32	10	0.7
COc1cc(C(=O)NNC(=O)NC2CCCCC2)cc(OC)c1OC	21	-2	1	13	-7	0.9
Cc1ccc(C(=O)c2ccc([N+](=O)[O-])cc2)c(C)c1	5	60*	0.4	82*	2	0.2
COc1cccc(C(=O)/C=C/Nc2cccc(O)c2)c1	4	28	0.7	91*	9	0.1
O=C(NCc1cccs1)c1ccc(Cl)s1	1	6	0.9	54*	4	0.5
CN(c1ccc(C(=O)Nc2nccs2)cc1)S(=O)(=O)c1ccccc1	6	51*	0.5	73*	24	0.3
O=C1CN(C(=O)CSc2nncn2-c2ccccc2)c2ccccc2N1	3	-5	1.1	-8	-8	1.1
Clc1ccccc1CSc1nnc(-c2ccncc2)o1	18	90*	0.1	95*	23	0.1
C=CCOC(=O)c1[nH]c2c(c1C)C(=O)CC(c1ccco1)C2 (stereo not given)	1	80*	0.2	96*	8	0
O=C(Nc1ccc(N2CCOCC2)cc1)c1ccc2nc(-c3ccco3)c(-c3ccco3)nc2c1	5	16	0.8	8	4	0.9
CCOC(=O)CSc1nc2cc(OC)ccc2cc1C#N	-2	89*	0.1	46	11	0.5
CCN(CC)S(=O)(=O)c1ccc(OC(C)C)nc1	0	24	0.8	79*	4	0.2
O=C(CSc1nc(N2CCCCC2)nc(N2CCCCC2)n1)N1CCc2ccccc21	-2	45	0.6	13	7	0.9
CCN(CCNc1ccc(Cl)cc1[N+](=O)[O-])C(=O)c1cc([N+](=O)[O-])c(N(C)C)cc1OC	-2	80*	0.2	76*	4	0.2
CCOCCCn1c(SCC(=O)Nc2ccc(C(N)=O)cc2)nc2ccccc2c1=O	5	18	0.8	56*	9	0.4
SMILES	PostGolgi yeast	CYP2C9 inhib	CYP2C9 activ	CYP2C19 inh	PostGolgi ctrl	CYP2C19 act
Cc1ccc(C(=O)O/N=C\c2ccc(N3CCCCC3)c([N+](=O)[O-])c2)cc1	-9	61*	0.4	43	-3	0.6
COC(CNc1cc(=O)oc2ccccc12)OC	19	4	1	13	6	0.9
O=C(CSc1ncn(-c2ccccc2)n1)Nc1ccc2c(c1)OCO2	5	90*	0.1	95*	17	0.1
Cc1ccc(CNC(=O)Cn2cncn2)cc1	-6	-6	1.1	26	20	0.7
COc1cccc(Cn2cnc3c(NS(=O)(=O)c4ccc(Cl)cc4)c(C)c(C)cc32)c1	8	37	0.6	10	5	0.9
COc1cccc(C(=O)OCC(=O)Nc2ccccc2N2CCOCC2)c1	4	51*	0.5	39	38*	0.6
CCOC(=O)c1c(-c2ccc(C)o2)csc1NC(=S)NC(=O)c1ccccc1Br	5	71*	0.3	25	11	0.8
COc1cc(NC(=O)c2cccs2)ccc1NC(=O)c1ccco1	-18	74*	0.3	25	-3	0.8
CN(Cc1cccs1)c1ncnc2sccc12	3	14	0.9	36	17	0.6
N#CCCSCc1ccc(OCC(=O)O)cc1	-2	-35	1.3	-10	12	1.1
O=c1oc(-c2cccnc2)nc2ccccc12	-4	-2	1	5	4	0.9
Nc1nonc1-c1noc(CCCN2C(=O)c3ccccc3C2=O)n1	-4	12	0.9	57*	13	0.4
COc1cccc(C2=CC(c3ccc(OC)c(OC)c3OC)n3nnnc3N2)c1 (stereo not given)	13	81*	0.2	52*	11	0.5
Cc1ccccc1OCC(=O)Nc1ccccc1N1CCCCC1	-4	4	1	17	0	0.8
O=C(Nc1cccc(Cl)c1)C1CCCN(S(=O)(=O)c2ccc(F)cc2)C1 (stereo not given)	-6	13	0.9	23	14	0.8
COc1cccc(C2C(C(=O)c3cccs3)=C(O)C(=O)N2c2cc(C)on2)c1 (stereo not given)	5	58*	0.4	18	-1	0.8
CCC(CC)c1nnc(NC(=O)c2ccc3ccccc3n2)s1	4	.	.	.	7	.
CC(=O)Nc1ccccc1Nc1cc(C#N)c(C#N)cc1[N+](=O)[O-]	.	3	1	13	.	0.9
CCCCCCS(=O)Cc1ccccc1 (stereo not given)	-10	-5	1.1	91*	-3	0.1
CNC(=O)c1cc2cc(OC)ccc2n1CCN(Cc1ccccc1)Cc1ccccc1	-8	67*	0.3	92*	10	0.1
O=C1c2ccccc2C(=O)N1CSc1nnnn1-c1ccccc1	-5	-109	2.1*	83*	6	0.2
Oc1ccccc1/C=N/Nc1nccnc1Cl	-1	43	0.6	72*	-1	0.3
COc1ccc(Cl)cc1NC(=O)C1CCCO1 (stereo not given)	7	-214	3.1*	29	11	0.7
Cc1ccc(C)c(N2CCN(CC3CC=CCC3)CC2)c1 (stereo not given)	12	6	0.9	11	1	0.9
COc1ccc(C2(CNC(=O)Cc3ccccc3)CCCC2)cc1OC	-1	35	0.7	62*	10	0.4

Screening results deposited in PubChem by several laboratories.
